# Reference: PubChem BioAssay (NCI)
# Compounds without any hit were thinned out: in the full panel of roughly 83,000, 20% have a hit.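 Percent growth is the endpoint: 0 to 100 indicates growth inhibition (40 means 60% inhibition), 0 means no net growth, and negative values indicate cell death.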 Values without a mark were called inactive. Calls of active or inactive are those of the source. The calls were made as follows: active = growth percent below 10; inactive = the rest.
# Key:
# Experiment in all cases: NCI-60 one-dose screen, 48 h (100 = growth as untreated, 0 = no growth, -100 = all killed)
# Conditions in all cases: 10 µM unless noted
# [1] = system: SR leukemia
# [2] = system: RPMI-8226 leukemia
# [3] = system: OVCAR-8 ovarian
# [4] = system: OVCAR-5 ovarian
# [5] = system: OVCAR-4 ovarian
# [6] = system: SK-OV-3 ovarian
# [7] = system: IGROV1 ovarian
# [8] = system: OVCAR-3 ovarian
# [9] = system: HS 578T breast
# [10] = system: NCI/ADR-RES ovarian
SMILES,growth [1],growth [2],growth [3],growth [4],growth [5],growth [6],growth [7],growth [8],growth [9],growth [10]
COc1ccc(N2CCC(=S)NC2=S)cc1,112%,103%,99.1%,104%,90.1%,116%,105%,103%,105%,–
Fc1cccc(-c2ccc3c(c2)C2(CCNCC2)CN3)c1,110%,95.7%,108%,103%,92%,112%,97.4%,102%,105%,–
Oc1c(CN2CCOCC2)cc(COCc2ccccc2)c2cccnc12,13.4%,29.1%,14.5%,37.8%,24.5%,9.56% (active),16.2%,19.7%,68.4%,–
O=C1Nc2ccccc2/C1=C/c1cccn1C(=O)c1ccc(Cl)s1,27.8%,52.5%,75.3%,66.5%,15.3%,72%,38.6%,38.8%,70.8%,–
O=S(=O)(NCCNc1nccc(-c2c(-c3ccc(F)c(O)c3)nc3sccn23)n1)c1ccc(F)cc1,1.25% (active),11.5%,29%,67.9%,31.5%,36.1%,12.2%,39.4%,26.9%,–
COc1ccc2c(c1)/C(=N/c1n[nH]c(=S)s1)C(=O)N2,69.9%,54.1%,92.8%,102%,97.7%,148%,75.3%,96.2%,91.7%,–
O=c1cc(-c2ccccc2)[nH]c2ncc(-c3ccc(F)cc3)n12,16.1%,74.5%,89.4%,94.5%,93.9%,82.1%,67%,54%,68%,45.3%
Nc1nc(NC(=O)Nc2ccc(C(=O)O)cc2)nn1-c1ccc(S(N)(=O)=O)cc1,99.5%,102%,86.8%,95.9%,103%,107%,94%,95.7%,88.1%,–
O=C1c2ccccc2C(=O)c2c1c(C(=O)NCc1ccccc1)c1ccccn21,90.9%,95.8%,93.9%,111%,105%,102%,97.8%,116%,97.9%,–
COC(=O)c1c2c(c(C)[n+]([O-])c1C)C(=O)C(NCc1ccc(OC)cc1)=CC2=O,9.98% (active),23.6%,-15.2% (active),53%,-39.2% (active),99.2%,8.2% (active),-18.6% (active),84.8%,–
CC[N+]1(CC)CC[N+]2(CCCC(C)CC2)CC1 (configuration not stated),106%,99.9%,105%,94.8%,111%,104%,95.6%,111%,107%,–
CSc1nc(C)c([N+](=O)[O-])c(N)n1,96.3%,78.4%,100%,118%,104%,85.1%,110%,114%,104%,–
CCCCCN(CCCCC)CC(O)c1cc(C)c2ccc3cc(C(C)C)ccc3c2c1 (configuration not stated),-12.9% (active),-18.6% (active),-35.9% (active),-28.2% (active),19.4%,85.6%,-12.8% (active),-47.7% (active),-24% (active),-54.6% (active)
FC(F)(F)c1ccc(Cn2cc(CSc3nc4ccccc4s3)nn2)cc1,96.3%,96.7%,91%,98.6%,94.8%,104%,97.7%,105%,88.6%,–
CCCn1cnc2c(c1=N)C(c1ccc(F)cc1)c1sc3c(F)cccc3c1O2 (configuration not stated),28.8%,39.7%,59.1%,81.4%,76.7%,71%,46.2%,10.5%,28.7%,–
CNC1=C([N+](=O)[O-])C(c2ccc(OC)cc2)C(C#N)=C(c2cccs2)O1 (configuration not stated),112%,111%,103%,108%,100%,110%,108%,99.4%,106%,107%
c1ccc(CCNc2c3ccccc3nc3ccccc23)cc1,20.9%,19.5%,38.3%,53.4%,35%,62.6%,28%,71%,73.3%,33.5%
COc1cnc2c(c1)C(=O)c1c-2n(CCCCl)c(=O)c2ccncc12,17.1%,41.9%,66.2%,116%,66.2%,89.3%,55.5%,2.98% (active),84.3%,59%
CSC(SC)=C(C#N)c1nc2ccccc2s1,81.2%,25%,70.2%,72.5%,68.1%,19.6%,49.3%,70%,77.1%,76.7%
Nc1nc(N)c2c(n1)NC(c1cccc(Nc3ccnc4cc(C(F)(F)F)ccc34)c1)CC(c1ccccc1)=N2 (configuration not stated),4.11% (active),9.67% (active),63%,113%,57.8%,65.3%,59.4%,45.3%,53.7%,70.2%
O=C(c1c[nH]c2ccccc12)c1n[nH]c(=S)n1-c1cccc(Br)c1,76.8%,84.1%,93.5%,89.7%,87.1%,91.8%,60.6%,86.4%,93.8%,106%
CCC1S/C(=N\N=C(\C)c2cc3cc(Cl)ccc3o2)N(c2ccccc2)C1=O (configuration not stated),85.1%,83.7%,126%,100%,107%,108%,671%,75.5%,52.4%,90.8%
CC(=O)ON1CCCC(P(=O)(OCCSC(=O)C(C)(C)C)OCCSC(=O)C(C)(C)C)C1=O (configuration not stated),6.15% (active),-17.3% (active),10.7%,89.2%,29.7%,38.6%,16.3%,10.4%,19.6%,13.2%
Cc1ccc(-c2csc(NC(=O)c3ccccc3CN3C(=O)c4ccccc4C3=O)n2)cc1,103%,94.8%,93.5%,90.8%,111%,97.5%,96.5%,103%,98.8%,82.3%
Nn1c(=O)c(=O)[nH]c2c(cnn2-c2ccccc2)c1=O,94.5%,103%,97.3%,108%,118%,102%,118%,107%,111%,106%
C/C(Cc1ccc(Cl)cc1)=C(\c1ccc(OCCCN(C)C)cc1)c1ccc(OC(=O)Cc2ccccc2)cc1,77.3%,105%,113%,105%,107%,85.6%,106%,101%,105%,103%
CC/C=C\CCC/C=C1/C(=O)C=C[C@@H]1C/C=C\CCCC(=O)OC,2.36% (active),1.41% (active),14.2%,73.5%,76.6%,119%,84.2%,26.7%,37.2%,25.9%
CNC(=O)c1cc(Oc2ccc3c(c2)sc2nc(-c4ccc(OC)cc4)cn23)ccn1,38%,20.2%,52.4%,36%,65.8%,16.8%,83.3%,4.08% (active),76.8%,71.3%

SMILES,growth [1],growth [2],growth [3],growth [4],growth [5],growth [6],growth [7],growth [8],growth [9],growth [10]
COc1ccc(C#Cc2ccc(=O)oc2-c2cc(OC)c(OC)c(OC)c2)cc1O,13.7%,18.2%,69.6%,43%,69%,47.2%,37.5%,-4.92% (active),54.5%,19.6%
C/C(=N\O)[C@@H]1CC[C@]2(CO)CC[C@]3(C)[C@H](CC[C@@H]4[C@@]5(C)CCCNC(C)(C)[C@@H]5CC[C@]43C)[C@@H]12,12.5%,53.4%,91.2%,88.5%,77.2%,105%,65.2%,80.3%,84.3%,96.6%
COc1ccc(-c2ccc(-c3ccc(C(=N)N)nc3)s2)cc1Cl,-7.17% (active),-45.4% (active),-28.5% (active),-37.6% (active),-79.5% (active),97.1%,-87.8% (active),-90.6% (active),-48.3% (active),37.7%
COc1cc(-c2nc3c(ncc4ccc(=O)n(-c5ccccc5)c43)s2)cc(OC)c1OC,74.5%,52.9%,88.3%,73.5%,72.8%,80%,53.5%,79.7%,52.6%,73.1%
O=C1Nc2ccccc2/C1=C\c1c[nH]c2ccc(Br)cc12,72.4%,73.9%,79.8%,80.4%,54.7%,66.5%,61.5%,72.5%,82.7%,57.7%
N=c1c(S(=O)(=O)c2ccccc2)cc2c(=O)n3ccccc3nc2n1CC1CCCO1 (configuration not stated),106%,109%,116%,89.8%,99.9%,99.3%,102%,108%,104%,98.7%
Cc1ccc(-c2nc(N3CCNCC3)c3oc(-c4ccc(C)cc4)nc3n2)cc1,-49.2% (active),-49.1% (active),-69% (active),78.4%,11.9%,86.2%,-77.1% (active),-94.6% (active),99.2%,-28.9% (active)
Cc1nn(-c2ccccc2)c(N)c1N=C1NC(=O)/C(=C/c2ccc(Br)cc2)S1,36.8%,42.3%,98.8%,72.7%,95.6%,84.8%,99.6%,72%,93.6%,77.7%
C=C1CC[C@@H]2C(C)(C)[C@@H](O)CC[C@@]2(C)[C@@H]1COc1ccc2ccc(=O)oc2c1,73.2%,50.7%,83.4%,117%,67.5%,112%,95.3%,78.3%,101%,61.7%
COc1ccc2[nH]cc(-c3nc(-c4c[nH]c5c(Cl)nccc45)cs3)c2c1,18.1%,43.5%,28.9%,99.9%,68.6%,46.9%,54.7%,75.9%,38.7%,20.7%
O=C(N/N=C/c1cc(Cl)ccc1O)c1ccccc1Nc1ccnc(C(F)(F)F)c1,105%,47.2%,63.5%,57.4%,28.7%,25%,92.5%,38%,75%,22.6%
COc1cccc(-c2cc(-c3cccc(Cl)c3)c(C#N)c(=O)[nH]2)c1,45.5%,64.3%,89.6%,96.7%,73%,81%,71.8%,51%,49.3%,69.2%
COc1ccc(/C(C)=C(/c2ccc(OCCCN(C)C)cc2)c2ccc(OC(=O)c3ccccc3)cc2)cc1,9.15% (active),62.6%,91.6%,88.1%,99.8%,90.8%,93.6%,69.5%,55.4%,86.4%
CCCCNC(=O)c1cc([N+](=O)[O-])cc(C2CCCCC2)c1O,84.1%,17%,43.9%,78.6%,14.3%,40.3%,43.2%,23.1%,48.3%,49.6%
CCN1C(=O)N(CC)C2C1NN=c1s/c(=C3\C(=O)N(CC(C)C)c4ccccc43)c(=O)n12 (configuration not stated),17.7%,17.5%,9.28% (active),30.3%,44.6%,45.1%,19%,5.65% (active),18%,5.71% (active)
COC(=O)c1ccc(NC(=O)Nc2ccc(C(=O)OC)cc2)cc1,78.9%,89.9%,104%,102%,113%,99.3%,106%,113%,92.8%,108%
CC(=O)/C(=C/c1ccc([N+](=O)[O-])cc1)C(=O)c1ccccc1,-0.146% (active),8.32% (active),94.4%,112%,93.7%,101%,82.9%,96.5%,92.3%,83.7%
CCO/C=N/C1=C(C#N)C(c2ccc(F)cc2)c2sc3c(F)cccc3c2O1 (configuration not stated),31.8%,41.9%,51.5%,83.4%,67.8%,46.9%,50.3%,8.43% (active),24.4%,25.6%
O=C(CSc1nc(-c2ccccc2)cc(=O)[nH]1)Nc1nc(-c2ccccc2)cs1,45.1%,96.1%,97%,95.9%,96.1%,84.1%,57.8%,101%,90%,93.2%
COc1ccc(CNc2c3ccccc3nc3ccccc23)c(OC)c1,18.1%,34.9%,37.8%,50.3%,39.7%,63.3%,22.4%,69.2%,68.9%,35.6%
N#CC1CCc2c(c(-c3ccc4nc(N)sc4c3)nc3ccc4[nH]ncc4c23)C1 (configuration not stated),9.04% (active),43.4%,46.4%,65.5%,64.9%,33.7%,53.2%,69.7%,30.9%,63.7%
Nc1nc(N)c(N=Nc2ccccc2)c(-c2ccccc2)n1,38.7%,62.5%,77.5%,56.9%,66.4%,50.6%,15.3%,67.2%,3.4% (active),75.1%
N#CC1=C(N)Oc2ccc3ccccc3c2C1c1ccc([N+](=O)[O-])cc1 (configuration not stated),77.3%,83%,85.7%,108%,69.3%,83.4%,50.6%,79.4%,90.2%,94.6%
C=C(C)[C@@H]1CC[C@]2(COC(C)=O)CC[C@]3(C)[C@H](CC[C@@H]4[C@@]5(C)CCCN(C(C)=O)C(C)(C)[C@@H]5CC[C@]43C)[C@@H]12,-35.6% (active),-6.5% (active),48.6%,59.2%,50.7%,111%,57.6%,88.3%,73.3%,66.9%
O=C(CN1CCCCCC1)Nc1nc2ccc(NCc3ccc(Cl)cc3)cc2s1,97.2%,79.3%,95.3%,98.6%,96.3%,107%,98.4%,104%,98%,106%
O=S(=O)(Nc1cc(Sc2cccc3cccnc23)c(O)c2ccccc12)c1ccccc1,5.4% (active),-4.98% (active),9.56% (active),47.1%,-100% (active),52.1%,10.4%,-81.2% (active),40.3%,8.88% (active)
C=C1C(=O)O[C@H]2[C@H]1CC/C(COC(=O)/C=C\C(=O)NCc1ccc(Cn3c(=O)sn(CCCCC)c3=O)cc1)=C\CC[C@@]1(C)O[C@@H]21,59.7%,8.85% (active),84.5%,89%,84.6%,111%,58%,36%,98.2%,98.8%
